Results filed as inconclusive are left out. Entries that show only a call come without a potency. Activity calls are given as the source filed them. Calls come from the whole dose curve; as a rule, active = well fitted cell-killing curve with a large enough effect; inconclusive = small, poorly fitted or top-dose-only effect; inactive = flat fitted curve, though single readings scatter.

The first assay can be described thus: Cell Viability - LYMP2-020 (AID 986). Note: nearly all actives have a fitted effect of over 55% in size. To be noted: series mostly up to 92.2 µM. The method, boiled down: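 Cytotoxicity in qHTS format: luminescent ATP readout from CellTiter-Glo after 24 h compound exposure at 37 C in complete medium. LYMP2-020 lymphoblastoid cells were seeded at 2500/well; concentration-response data fitted to the Hill equation for AC50.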
Take `Cc1cc(C)cc(N)c1`: the Potency result is “inactive”.

`Cc1ccc(C)cc1`: the Potency entry was “inactive”.

In the case of `c1ccc2c(c1)ccc1ncccc12`, the Potency entry is “inactive”.

On to `O=C(O)CCSSCCC(=O)O`, for which the Potency entry is “inactive”.

With `CC(CCl)OC(C)CCl` (configuration not stated), the Potency entry is “inactive”.

Consider `CCCC(Cl)CCCC(Cl)CCC(Cl)CCC(Cl)CCC(Cl)CCCC(Cl)CCC` (configuration not stated), for which the Potency entry was “inactive”.

As for `CC(=O)Nc1ccc(N)cc1`, the Potency entry was “inactive”.

As for `Nc1cc(S(=O)(=O)O)ccc1O`, the Potency entry is “inactive”.

For the compound `Nc1cccc(S(=O)(=O)O)c1`, the Potency entry is “inactive”.

In the case of `Cc1ccc2oc(=O)ccc2c1`, the Potency result was “inactive”.

In the case of `NC(=O)c1cccc([N+](=O)[O-])c1`, the Potency result was “inactive”.

Regarding `Nc1ccc(Cl)cc1[N+](=O)[O-]`, the Potency entry is “inactive”.

As for `Nc1cccc([N+](=O)[O-])c1`, the Potency result is “inactive”.

As for `Oc1c(Cl)ccc(Cl)c1Cl`, the Potency entry is “inactive”.

Turning to `C[C@@H]1CC2(OC3C[C@@]4(C)C5=CC[C@H]6C(C)(C)C(O[C@@H]7OC[C@@H](O)[C@H](O)[C@H]7O)CC[C@@]67C[C@@]57CC[C@]4(C)C31)OC(O)C1(C)OC21` (some centres not stated), the Potency result is “inactive”.

As to `Cc1ccc(N(C)C)cc1`, the Potency entry was “inactive”.

As to `C1COC1`, the Potency entry was “inactive”.

As for `O=C1CCCCC1`, the Potency entry is “inactive”.

On to `Cc1cccc([N+](=O)[O-])c1C(=O)O`, for which the Potency result was “inactive”.

In the case of `BrC(Br)C(Br)Br`, the Potency result is “inactive”.

`c1ccsc1`: the Potency result was “inactive”.

`ClCCl`: the Potency entry is “inactive”.

As to `Nc1ccc(F)cc1F`, the Potency entry is “inactive”.

As for `CCC(C)(C)C(=O)O`, the Potency result is “inactive”.

Regarding `CC(N)CN` (configuration not stated), the Potency entry is “inactive”.

On to `COc1ccc(OC)cc1`, for which the Potency result is “inactive”.

Take `C1CCC2OC2C1` (configuration not stated): the Potency entry was “inactive”.

With `Cc1ccc2cccnc2c1`, the Potency result is “inactive”.

In the case of `CCN(Cc1ccccc1)c1ccccc1`, the Potency result is “inactive”.

Consider `O=C1NC(=O)c2cc([N+](=O)[O-])ccc21`, for which the Potency result is “inactive”.

Turning to `CC(C)=C1CCC(C)CC1=O` (configuration not stated), the Potency entry is “inactive”.

Consider `OCCO`, for which the Potency entry is “inactive”.

In the case of `CC(C)(O)CCC(C)(C)O`, the Potency entry was “inactive”.

`Cc1cccc(C(=O)O)c1`: the Potency entry was “inactive”.

Regarding `C/C(C=O)=C/c1ccccc1`, the Potency result is “inactive”.

Consider `Cc1cccc(C)c1O`, for which the Potency entry is “inactive”.

Regarding `CC(C)c1ccccc1`, the Potency result is “inactive”.

A further assay is described as follows: Cell Viability - LYMP2-022 (AID 987). Note: nearly all actives have a fitted effect of over 55% in size. To be noted: LYMP2-022 lymphoblastoid cell viability; series mostly up to 92.2 µM. A digest of the protocol: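 Cytotoxicity read as decreased cellular ATP (CellTiter-Glo luminescence, 30 min room temperature) after 24 hours compound exposure of 2500 lymphoblastoid LYMP2-022 cells/well at 37 C. Concentration-response data fitted with standard Hill equation for AC50.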
For the compound `Cc1cc(C)cc(N)c1`, the Potency entry is “inactive”.

With `Cc1ccc(C)cc1`, the Potency result is “inactive”.

With `c1ccc2c(c1)ccc1ncccc12`, the Potency entry was “inactive”.

Regarding `O=C(O)CCSSCCC(=O)O`, the Potency result is “inactive”.

As for `CC(CCl)OC(C)CCl` (configuration not stated), the Potency entry is “inactive”.

Turning to `CCCC(Cl)CCCC(Cl)CCC(Cl)CCC(Cl)CCC(Cl)CCCC(Cl)CCC` (configuration not stated), the Potency result was “inactive”.

As for `CC(=O)Nc1ccc(N)cc1`, the Potency result was “inactive”.

In the case of `Nc1cc(S(=O)(=O)O)ccc1O`, the Potency result was “inactive”.

`Nc1cccc(S(=O)(=O)O)c1`: the Potency entry is “inactive”.

Consider `Cc1ccc2oc(=O)ccc2c1`, for which the Potency result was “inactive”.

For `NC(=O)c1cccc([N+](=O)[O-])c1`, the Potency result was “inactive”.

For `Nc1ccc(Cl)cc1[N+](=O)[O-]`, the Potency entry was “inactive”.

Regarding `Nc1cccc([N+](=O)[O-])c1`, the Potency entry was “inactive”.

Take `Oc1c(Cl)ccc(Cl)c1Cl`: the Potency result was “inactive”.

`Cc1ccc(N(C)C)cc1`: the Potency result is “inactive”.

In the case of `C1COC1`, the Potency entry is “inactive”.

In the case of `O=C1CCCCC1`, the Potency entry was “inactive”.

As to `Cc1cccc([N+](=O)[O-])c1C(=O)O`, the Potency result was “inactive”.

As for `BrC(Br)C(Br)Br`, the Potency result was “inactive”.

Regarding `c1ccsc1`, the Potency result is “inactive”.

Regarding `ClCCl`, the Potency entry was “inactive”.

`CCC(C)(C)C(=O)O`: the Potency result was “inactive”.

On to `CC(N)CN` (configuration not stated), for which the Potency entry was “inactive”.

Take `COc1ccc(OC)cc1`: the Potency entry was “inactive”.

In the case of `C1CCC2OC2C1` (configuration not stated), the Potency entry was “inactive”.

As for `Cc1ccc2cccnc2c1`, the Potency result is “inactive”.

As for `CCOc1cc(OCC)c(C(C)=O)cc1OCC`, the Potency result was “inactive”.

As to `O=C1NC(=O)c2cc([N+](=O)[O-])ccc21`, the Potency result is “inactive”.

With `CC(C)=C1CCC(C)CC1=O` (configuration not stated), the Potency entry is “inactive”.

With `CNC(=O)N(c1ccccc1)c1ccccc1`, the Potency entry is “inactive”.

In the case of `OCCO`, the Potency result was “inactive”.

Consider `CC(C)(O)CCC(C)(C)O`, for which the Potency result was “inactive”.

Turning to `Cc1cccc(C(=O)O)c1`, the Potency entry is “inactive”.

Take `C/C(C=O)=C/c1ccccc1`: the Potency entry is “inactive”.

For the compound `Cc1cccc(C)c1O`, the Potency result is “inactive”.

Consider `CC(C)c1ccccc1`, for which the Potency result was “inactive”.

A further assay in a line: Cell Viability - LYMP2-024 (AID 988). Note: nearly all actives have a fitted effect of over 60% in size. Conditions: LYMP2-024 lymphoblastoid cell viability; series mostly up to 92.2 µM. The method, boiled down: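 Cytotoxicity was taken as a decrease in ATP (CellTiter-Glo luminescence) after 24 hr compound exposure at 37 C of LYMP2-024 lymphoblastoid cells, 2500 cells/well. Concentration-response data were fitted to the Hill equation to give AC50.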
Turning to `Cc1cc(C)cc(N)c1`, the Potency entry is “inactive”.

`Cc1ccc(C)cc1`: the Potency entry is “inactive”.

For `c1ccc2c(c1)ccc1ncccc12`, the Potency entry was “inactive”.

In the case of `O=C(O)CCSSCCC(=O)O`, the Potency result is “inactive”.

With `CC(CCl)OC(C)CCl` (configuration not stated), the Potency result is “inactive”.

In the case of `CCCC(Cl)CCCC(Cl)CCC(Cl)CCC(Cl)CCC(Cl)CCCC(Cl)CCC` (configuration not stated), the Potency entry was “inactive”.

`CC(=O)Nc1ccc(N)cc1`: the Potency result is “inactive”.

Consider `Nc1cc(S(=O)(=O)O)ccc1O`, for which the Potency result is “inactive”.

Turning to `Nc1cccc(S(=O)(=O)O)c1`, the Potency entry was “inactive”.

On to `Cc1ccc2oc(=O)ccc2c1`, for which the Potency result is “inactive”.

With `NC(=O)c1cccc([N+](=O)[O-])c1`, the Potency result is “inactive”.

For the compound `Nc1ccc(Cl)cc1[N+](=O)[O-]`, the Potency result was “inactive”.

With `Nc1cccc([N+](=O)[O-])c1`, the Potency entry was “inactive”.

Consider `Oc1c(Cl)ccc(Cl)c1Cl`, for which the Potency result was “inactive”.

Take `C[C@@H]1CC2(OC3C[C@@]4(C)C5=CC[C@H]6C(C)(C)C(O[C@@H]7OC[C@@H](O)[C@H](O)[C@H]7O)CC[C@@]67C[C@@]57CC[C@]4(C)C31)OC(O)C1(C)OC21` (some centres not stated): the Potency result was “inactive”.

For the compound `Cc1ccc(N(C)C)cc1`, the Potency entry is “inactive”.

Take `C1COC1`: the Potency entry is “inactive”.

Take `O=C1CCCCC1`: the Potency result is “inactive”.

As to `Cc1cccc([N+](=O)[O-])c1C(=O)O`, the Potency entry is “inactive”.

For `BrC(Br)C(Br)Br`, the Potency entry is “inactive”.

In the case of `c1ccsc1`, the Potency result is “inactive”.

In the case of `ClCCl`, the Potency result is “inactive”.

For `Nc1ccc(F)cc1F`, the Potency entry was “inactive”.

On to `CCC(C)(C)C(=O)O`, for which the Potency entry is “inactive”.

As for `CC(N)CN` (configuration not stated), the Potency entry is “inactive”.

In the case of `COc1ccc(OC)cc1`, the Potency entry is “inactive”.

In the case of `C1CCC2OC2C1` (configuration not stated), the Potency result was “inactive”.

Turning to `Cc1ccc2cccnc2c1`, the Potency result was “inactive”.

As to `CCOc1cc(OCC)c(C(C)=O)cc1OCC`, the Potency result was “inactive”.

Turning to `CCN(Cc1ccccc1)c1ccccc1`, the Potency result was “inactive”.

For the compound `O=C1NC(=O)c2cc([N+](=O)[O-])ccc21`, the Potency result was “inactive”.

For `CC(C)=C1CCC(C)CC1=O` (configuration not stated), the Potency entry was “inactive”.

On to `CNC(=O)N(c1ccccc1)c1ccccc1`, for which the Potency result was “inactive”.

As to `OCCO`, the Potency result was “inactive”.

For the compound `CC(C)(O)CCC(C)(C)O`, the Potency result is “inactive”.

Regarding `Cc1cccc(C(=O)O)c1`, the Potency result was “inactive”.

Take `C/C(C=O)=C/c1ccccc1`: the Potency result is “inactive”.

With `Cc1cccc(C)c1O`, the Potency entry is “inactive”.

Take `CC(C)c1ccccc1`: the Potency entry is “inactive”.

The values are drawn from PubChem BioAssay (NCATS).
